# From PubChem BioAssay (NCI)
# About 83,000 compounds went through this panel and 20% of them were active in at least one assay; those are over-represented in the sample as a whole.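 Compound tested at a single concentration for 48 hours in 96-well plates; a percent growth value below 10 was scored as active.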 Unmarked numbers belong to inactive results. The source made the active and inactive calls.
# Legend:
# Experiment in all cases: NCI-60 one-dose screen, 48 h (100 = growth as untreated, 0 = no growth, -100 = all killed)
# [1] = test system: NCI-H23 lung; details: 10 µM
# [2] = test system: NCI-H226 lung; details: 10 µM
# [3] = test system: NCI-H322M lung; details: 10 µM
# [4] = test system: HOP-62 NSCLC; details: 10 µM
# [5] = test system: NCI-H460 lung; details: 10 µM
# [6] = test system: A549/ATCC NSCLC; details: 10 µM
# [7] = test system: 786-0 renal; details: 10 µM
# [8] = test system: DU-145 prostate; details: 10 µM
# [9] = test system: K-562 leukemia; details: 10 µM
# [10] = test system: MALME-3M melanoma; details: 10 µM
# [11] = test system: MDA-MB-231 breast; details: 10 µM
# [12] = test system: RXF 393 renal; details: 10 µM
# [13] = test system: SF-268 CNS; details: 10 µM
# [14] = test system: SF-295 CNS; details: 10 µM
# [15] = test system: M14 melanoma; details: 10 µM unless noted
# [16] = test system: HOP-92 NSCLC; details: 10 µM
# [17] = test system: NCI-H522 lung; details: 10 µM
# [18] = test system: UACC-257 melanoma; details: 10 µM
# [19] = test system: SF-539 CNS; details: 10 µM
# [20] = test system: COLO 205 colon; details: 10 µM
Structure (SMILES),growth [1],growth [2],growth [3],growth [4],growth [5],growth [6],growth [7],growth [8],growth [9],growth [10],growth [11],growth [12],growth [13],growth [14],growth [15],growth [16],growth [17],growth [18],growth [19],growth [20] [%]
COc1cc(N)ccc1Nc1c2ccccc2nc2ccccc12,91.8%,73.3%,83.6%,83.6%,4.72% (active),40.8%,69.4%,39.7%,1.11% (active),95.7%,56.4%,95.1%,10.4%,91.5%,94.1%,–,–,–,–,–
O=c1[nH]cc(/C=N\Nc2ccccc2)c(=O)[nH]1,89.9%,87.7%,58.1%,62.7%,47.6%,29.4%,79.6%,74.2%,8.14% (active),84.4%,63.9%,111%,58.5%,45.5%,50.8%,96.7%,19.7%,78.4%,–,–
O=C1C=CC(=O)N1c1ccc(N2C(=O)C=CC2=O)cc1,91.3%,84.8%,92.4%,86.8%,103%,101%,103%,122%,-6.5% (active),85.7%,115%,–,112%,109%,98.3%,123%,-11.5% (active),113%,87%,–
CCOC(=O)[C@]1(Br)CC[C@@]1(Br)C(=O)OCC,109%,91.8%,92.8%,127%,117%,–,118%,120%,43.6%,75.4%,99.4%,111%,108%,108%,86.6%,109%,-6.96% (active),80.8%,104%,–
Cc1cc(Cl)ccc1NC(=O)/C(Cl)=C1/Sc2ccccc2NC1=O,88.4%,90.3%,102%,91%,99.4%,112%,92.9%,121%,88.7%,109%,80.4%,–,103%,118%,83.8%,70.5%,104%,103%,94%,–
N#CC(=C1C=CC(=NO)C=C1)c1ccccc1,35.3%,44.5%,66.3%,6.93% (active),1.48% (active),34%,6.67% (active),-66.7% (active),11.9%,59.1%,-4.14% (active),–,-24% (active),19.6%,-36.5% (active),-7.52% (active),39%,65.6%,-58.7% (active),–
CCC(=O)Oc1ccc(/C=N/NC(N)=S)nc1,26.7%,79.1%,46%,36.4%,52%,98.8%,23.6%,28.4%,47.3%,59%,63.4%,60.5%,25.4%,97.4%,9.1% (active),68.5%,39.4%,68.1%,–,–
O=[N+]([O-])c1cc(S(=O)(=O)Nc2ccccc2)ccc1Cl,97%,99%,90.9%,104%,108%,91.6%,100%,–,83.9%,105%,110%,114%,99.6%,97.2%,88.7%,90%,73.8%,88%,102%,–
C=C1N(C)c2ccc(Cl)cc2C1(C)C,52%,67.6%,84.2%,63.6%,39.4%,44.4%,75.8%,48.9%,13.2%,66%,82.7%,–,77.4%,67.1%,72.2%,48.1%,23.7%,60.4%,109%,–
Cc1cc(C)c(N2C(=O)CC(Sc3ccccc3N)C2=O)c(C)c1 (stereo not drawn),82.6%,–,112%,70.4%,95.6%,74.8%,112%,89.5%,47.4%,77.5%,83.1%,84.8%,80.7%,47.5%,60.3%,–,78.8%,60.4%,88%,–
O=S(=O)(c1cc(Cl)ccc1O)c1cc(Cl)ccc1O,84.6%,78.1%,106%,83.7%,85.1%,81.3%,86.7%,100%,62.1%,95.7%,95.4%,102%,88.2%,85.2%,75.8%,6.03% (active),63.9%,35.1%,86.6%,–
COc1ccc2c(c1)[nH]c1c(/C=C/c3ccccc3)nccc12,60.8%,73%,70.5%,71.8%,56.2%,87.3%,62.9%,103%,36.1%,69.2%,73.7%,69.5%,85.5%,59.2%,71.4%,–,40.3%,71.8%,52.1%,–
COc1cccc(C(c2cc3c(cc2O)OCO3)N2CCOCC2)c1OC (stereo not drawn),109%,99.6%,101%,101%,104%,99.9%,101%,109%,95.8%,99.2%,97.7%,103%,95.8%,99.7%,104%,99.6%,94.8%,98.4%,96.5%,–
CN(C)CCNc1cccc2sc3ccc(O)cc3c(=O)c12,54.6%,74%,59.1%,46.2%,16%,17.3%,63.3%,43.6%,22.7%,1.1% (active),47.2%,60.2%,23.5%,-12.9% (active),53.8%,31.9%,–,–,35.9%,34.9
CC[C@@]1(OC(=O)CN(C)C)C(=O)OCc2c1cc1n(c2=O)Cc2cc3c(N)cccc3nc2-1,-26.7% (active),-13.4% (active),-18.6% (active),-5.79% (active),-5.75% (active),4.76% (active),0.893% (active),4.87% (active),9.06% (active),-23.9% (active),27.7%,-23.4% (active),8.15% (active),-7.04% (active),-40.1% (active),–,-26% (active),-35.4% (active),-30.9% (active),–
